From ChEMBL document CHEMBL4513135, “CO-ADD screening of IQOG CSIS (Spain) compounds” come the findings set out here.

Results with a measured potency or affinity are listed apart.

One test deals with Klebsiella pneumoniae. As to conditions: Concentration 32 ug.mL-1; ASSAY_TEST Inhibition of Bacterial Growth; detection method Absorption (OD600); MEDIA CAMHB; plate type 384well; NBS; CORNING #3640; time 18 hr.
The test system of the next test is Candida albicans. As to conditions: 32 ug/mL.
The next test relates to Cryptococcus neoformans. As to conditions: Concentration 32 ug.mL-1; ASSAY_TEST Inhibition of Fungal Growth; detection method Resazurin; Absorption (OD600-OD570); plate type 384well; NBS; CORNING #3640.

Consider `CCOc1nc2nc3c(c(N)c2cc1C#N)CCCC3`, for which the Inhibition with Klebsiella pneumoniae is -2%; in the test with Candida albicans it was 2.23%; in the test on Cryptococcus neoformans it was -62.45%.

Regarding `COC1(N)Oc2ccc3ccccc3c2C(c2ccccc2)C1(Br)C#N` (centres undefined), the Inhibition is -5.7% in the test with Klebsiella pneumoniae, 8.36% in the test on Candida albicans and -6.17% in the test on Cryptococcus neoformans.

As for `N#Cc1cc(C#N)c(Cl)nc1N`, the Inhibition in the test on Klebsiella pneumoniae is -13.03%; in the test with Candida albicans it was 2.15%; in the test on Cryptococcus neoformans, -5.53%.

In the case of `C#CCn1c(N)c(C#N)c2cc(O)ccc21`, the values for the Inhibition with Klebsiella pneumoniae, with Candida albicans and in the test on Cryptococcus neoformans were 10.3%, 1.41% and -78.39%, respectively.

For `C#CCNc1nc(NC2CCN(Cc3ccccc3)CC2)c(C#N)c(-c2ccccc2)c1C#N`, the Inhibition is -8.37% with Klebsiella pneumoniae, 5.21% in the test with Candida albicans and -52.49% with Cryptococcus neoformans.

For the compound `O=C1OC(c2ccccc2)=NC1=Cc1ccc(Cl)cc1`, the Inhibition in the test on Klebsiella pneumoniae was 7.19%; in the test with Candida albicans, 1.2%; with Cryptococcus neoformans, -3.18%.

Regarding `CCOC(=O)/C(=C\c1ccccc1)C(=O)c1ccccc1`, the results for the Inhibition in the test on Klebsiella pneumoniae, in the test on Candida albicans and in the test with Cryptococcus neoformans were -3.55%, 3.73% and -2.93%, respectively.

For the compound `C#CCNc1[nH]c2ccc(O)cc2c1C#N`, the Inhibition in the test on Klebsiella pneumoniae was 14.34%; in the test on Candida albicans, 1.86%; in the test on Cryptococcus neoformans, -54.9%.

Turning to `C/C=C(/C#N)C(=O)OC`, the Inhibition with Klebsiella pneumoniae is 5.34%; in the test on Candida albicans, -0.41%; in the test with Cryptococcus neoformans it was -2.55%.

Consider `O=C(N/N=C/Cc1ccccc1)c1cc2ccccc2n1Cc1ccccc1`, for which the Inhibition in the test with Klebsiella pneumoniae is 4.61%; in the test on Candida albicans, 1.98%; in the test with Cryptococcus neoformans, -1.83%.

For the compound `CCOC(=O)C1=C(C)OC(N)=C(C#N)C1c1ccc([N+](=O)[O-])cc1` (centres undefined), the Inhibition in the test on Klebsiella pneumoniae was 12.45%; in the test with Candida albicans, -0.07%; in the test with Cryptococcus neoformans, -64.89%.

As to `Cl.N#Cc1c(Cl)nc(N)nc1NCCO`, the Inhibition with Klebsiella pneumoniae stood at 6.6%; in the test on Candida albicans, 1.9%; with Cryptococcus neoformans, 8.33%.

In the case of `CC#CCN(Cc1ccccc1)c1nc(N)c(C#N)c(-c2ccccc2)c1C#N`, the Inhibition in the test with Klebsiella pneumoniae is -4.62%; in the test on Candida albicans, 3.12%; with Cryptococcus neoformans, -26%.

Consider `N#Cc1c(N)nc2[nH]nc(N)c2c1-c1ccccc1`, for which the values for the Inhibition in the test on Klebsiella pneumoniae, in the test on Candida albicans and with Cryptococcus neoformans were 17.63%, 0.49% and -62.75%, respectively.

As to `Cl.NNN1CCc2ccccc21`, the Inhibition was 17.38% in the test on Klebsiella pneumoniae, 2.29% in the test with Candida albicans and -9.55% in the test with Cryptococcus neoformans.

For the compound `O=C(NN=Cc1c[nH]c2ccccc12)c1cccc2ccccc12`, the figures for the Inhibition in the test on Klebsiella pneumoniae, with Candida albicans and with Cryptococcus neoformans were 12.1%, 1.76% and -3.56%, respectively.

In the case of `NOC(=O)C1CCN(Cc2ccccc2)CC1`, the Inhibition in the test with Klebsiella pneumoniae was 4.34%; with Candida albicans it was 1.62%; in the test with Cryptococcus neoformans, -5.93%.

On to `CCOC(=O)C1=C(C)OC(N)=C(C#N)C1c1cccs1` (centres undefined), for which the Inhibition is 7.75% with Klebsiella pneumoniae, 0.39% in the test with Candida albicans and -27.56% in the test with Cryptococcus neoformans.

In the case of `CCOC(=O)c1c(C)nc2nc3c(c(N)c2c1-c1ccccc1OC)CCCCC3`, the Inhibition was 0.86% with Klebsiella pneumoniae, -0.21% in the test with Candida albicans and -93.54% in the test on Cryptococcus neoformans.

Turning to `O=Cc1ccc(OCCO[N+](=O)[O-])cc1`, the Inhibition with Klebsiella pneumoniae was 8.5%; in the test on Candida albicans it was 5.46%; with Cryptococcus neoformans it was -2.32%.

For `Cl.OCCCC1CCNCC1`, the Inhibition was 3.57% with Klebsiella pneumoniae, 1.52% in the test on Candida albicans and -1.05% in the test with Cryptococcus neoformans.

With `CC1=NC(=Cc2ccc([N+](=O)[O-])cc2)C(=O)O1`, the Inhibition in the test on Klebsiella pneumoniae is -0.23%; in the test on Candida albicans, -0.54%; in the test on Cryptococcus neoformans, -1.41%.

In the case of `O=Cc1c[nH]c2ccccc12` [3-FORMYLINDOLE], the Inhibition in the test with Klebsiella pneumoniae is 22.42%; in the test with Candida albicans, 1.76%; in the test on Cryptococcus neoformans, -4.21%.

With `CC#CCN(C)Cc1cc2cc(OCc3ccccc3)ccc2n1C.O=C(O)C(=O)O`, the results for the Inhibition with Klebsiella pneumoniae, with Candida albicans and in the test with Cryptococcus neoformans were 22.38%, 3.08% and -0.27%, respectively.

Regarding `Cc1nn(-c2ccccc2)c2ncnc(Nc3ccccc3)c12`, the Inhibition with Klebsiella pneumoniae was 14.62%; in the test with Candida albicans, 0.48%; in the test on Cryptococcus neoformans, -2.23%.

For `N#Cc1cc2c(N)c3c(nc2nc1Cl)CCN(Cc1ccccc1)C3`, the Inhibition in the test on Klebsiella pneumoniae is 13.32%; in the test on Candida albicans, 2.4%; with Cryptococcus neoformans, -88.69%.

On to `N#CC1=C(N)Oc2c(ccc3ccccc23)C1c1ccc(O)cc1` (centres undefined), for which the results for the Inhibition in the test on Klebsiella pneumoniae, in the test with Candida albicans and with Cryptococcus neoformans were 6.16%, 0.86% and -59.36%, respectively.

Consider `C#CCN(C)c1cc(C)nc(C)n1`, for which the Inhibition in the test on Klebsiella pneumoniae was 18.17%; in the test on Candida albicans, 5.55%; in the test with Cryptococcus neoformans, -42.1%.

In the case of `Cc1nc(Nc2ccccc2)c2cnn(-c3ccccc3)c2n1`, the values for the Inhibition in the test on Klebsiella pneumoniae, in the test on Candida albicans and in the test with Cryptococcus neoformans were 17.53%, 0.68% and -5.65%, respectively.

In the case of `Cn1c(C(=O)O)cc2ccccc21`, the Inhibition amounted to 18.05% with Klebsiella pneumoniae, 24.1% with Candida albicans and 5.37% with Cryptococcus neoformans.

Turning to `Cn1ccnc1C1c2ccc3cccnc3c2Oc2nc3c(c(N)c21)CCCCC3` (centres undefined), the Inhibition with Klebsiella pneumoniae is 9.25%; with Candida albicans it was 2.52%; with Cryptococcus neoformans it was -79.42%.

As to `COc1cccc(C2c3c(nc4c(c3N)CCCC4)Oc3ccc4ccccc4c32)c1` (centres undefined), the Inhibition was 7.83% in the test on Klebsiella pneumoniae, -0.15% in the test on Candida albicans and -0.19% in the test on Cryptococcus neoformans.

Turning to `Cc1ccc(/C=C(\C#N)C(=O)c2ccccc2)cc1`, the Inhibition in the test on Klebsiella pneumoniae is 11.17%; in the test on Candida albicans, 1.76%; with Cryptococcus neoformans, -10.05%.

Regarding `Nc1c2c(nc3c1C(c1ccccc1)c1ccc4ccccc4c1O3)CCCC2` (centres undefined), the Inhibition in the test on Klebsiella pneumoniae came to 7.96%; in the test on Candida albicans, 0.57%; in the test with Cryptococcus neoformans it was 5.07%.

For the compound `CC1Cc2c(Cl)nc3nc4c(c(N)c3c2NC1=O)CCCC4` (centres undefined), the results for the Inhibition in the test with Klebsiella pneumoniae, in the test on Candida albicans and in the test with Cryptococcus neoformans were 8.15%, 2.83% and -81.78%, respectively.

Consider `COC1=C(C#N)C(c2ccccc2)C(C=O)=C(Cl)N1` (centres undefined), for which the Inhibition was 16.25% with Klebsiella pneumoniae, 4.19% in the test with Candida albicans and -31.69% with Cryptococcus neoformans.

For the compound `C#CCN(Cc1ccccc1)c1nc(N)c(C#N)c(-c2ccccc2)c1C#N`, the Inhibition in the test with Klebsiella pneumoniae is -5.74%; in the test on Candida albicans, 2.73%; in the test with Cryptococcus neoformans, -25.11%.

Turning to `CC(C)C(=O)N/N=C/c1c[nH]c2ccccc12`, the Inhibition was 19.59% with Klebsiella pneumoniae, -0.11% in the test with Candida albicans and -5.03% in the test with Cryptococcus neoformans.
